Several values for one entry are separate records, joined by “and”; a condition that tells them apart may be missing. Equal values may be shown once. Inconclusive results are not listed. A structure can be active in one record and inactive in another. Activity calls are given as the source filed them. Calls follow the shape of the dose curve; as a rule, active = well fitted inhibition curve with a large enough effect; inconclusive = small, poorly fitted or top-dose-only effect; inactive = flat fitted curve, though single readings scatter.
What was measured:
[1] = system: HACAT; assay: qHTS assay to identify novel small-molecules to repurpose for Merkel cell carcinoma treatment (AID 1296009); settings: MCC and control cell lines, CellTiter-Glo viability, 72 h; also: potency is read from the fitted curve at half-maximal effect
Outline: (§1)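 Cell viability measured by CellTiter-Glo following 72 hr compound treatment at 37 degree celsius, with NPC and MIPE libraries tested in 8- and 11-point concentration series.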

[2] = system: CRL-7250; assay: Cytotoxic Profiling of Annotated Libraries Using Quantitative High-Throughput Screening (AID 1296008); settings: Five cell lines viability, CellTiter-Glo ATP luminescence, 48-72 h; max response: stronger effect = lower value; also: potency is read from the fitted curve at half-maximal effect; as to max response: % is scaled to controls: 0 for no effect and ±100 for the full control effect
Outline: (§2)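 Cytotoxicity was measured as CellTiter-Glo ATP luminescence, read after 10 min at room temperature. Compound treatment of the cells lasted 48 or 72 hr at 37 degrees Celsius in a qHTS format.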

[3] = system: HEK293; assay: as above; settings: Five cell lines viability, CellTiter-Glo ATP luminescence, 48-72 h; max response: stronger effect = lower value
Outline: as §2

[4] = system: HaCat; assay: as above; settings: Five cell lines viability, CellTiter-Glo ATP luminescence, 48-72 h; max response: stronger effect = lower value
Outline: as §2

[5] = system: KB-3-1; assay: as above; settings: Five cell lines viability, CellTiter-Glo ATP luminescence, 48-72 h; max response: stronger effect = lower value
Outline: as §2

[6] = system: NIH3T3; assay: as above; settings: Five cell lines viability, CellTiter-Glo ATP luminescence, 48-72 h; max response: stronger effect = lower value
Outline: as §2

[7] = system: MCC-13; assay: qHTS assay to identify novel small-molecules to repurpose for Merkel cell carcinoma treatment (AID 1296009); settings: MCC and control cell lines, CellTiter-Glo viability, 72 h; series mostly up to 46 µM; also: potency is read from the fitted curve at half-maximal effect
Outline: as §1

[8] = system: MKL-1; assay: as above; settings: MCC and control cell lines, CellTiter-Glo viability, 72 h; series mostly up to 46 µM
Outline: as §1

[9] = system: MKL-2; assay: as above; settings: MCC and control cell lines, CellTiter-Glo viability, 72 h; series mostly up to 46 µM
Outline: as §1

[10] = system: MCC-26; assay: as above; settings: MCC and control cell lines, CellTiter-Glo viability, 72 h; series mostly up to 46 µM
Outline: as §1

[11] = system: PAD; assay: qHTS profiling for inhibitors of Plasmodium falciparum proliferation (AID 504749);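 also: 0% = DMSO vehicle and full inhibition = artemisinin control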; settings: P. falciparum in erythrocytes, SYBR Green DNA, 72 h; series mostly up to 28.7 µM
Outline: (§3)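 In a 72 h erythrocytic culture (37 C, humidified, 5% CO2) at 2.5% hematocrit and 0.3% starting parasitemia, compounds were tested; SYBR Green I in detergent lysis buffer stained parasite DNA overnight.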

[12] = system: PC15; assay: as above; settings: P. falciparum in erythrocytes, SYBR Green DNA, 72 h; series mostly up to 28.7 µM
Outline: as §3

[13] = system: PC26; assay: as above; settings: P. falciparum in erythrocytes, SYBR Green DNA, 72 h; series mostly up to 28.7 µM
Outline: as §3

[14] = system: PC49; assay: as above; settings: P. falciparum in erythrocytes, SYBR Green DNA, 72 h; series mostly up to 28.7 µM
Outline: as §3

[15] = system: SC27B; assay: as above; settings: P. falciparum in erythrocytes, SYBR Green DNA, 72 h; series mostly up to 28.7 µM
Outline: as §3

[16] = system: TAB109; assay: as above; settings: P. falciparum in erythrocytes, SYBR Green DNA, 72 h; series mostly up to 28.7 µM
Outline: as §3

[17] = system: TAB113; assay: as above; settings: P. falciparum in erythrocytes, SYBR Green DNA, 72 h; series mostly up to 28.7 µM
Outline: as §3

[18] = system: TAB165; assay: as above; settings: P. falciparum in erythrocytes, SYBR Green DNA, 72 h; series mostly up to 28.7 µM
Outline: as §3

[19] = system: W2; assay: as above; settings: P. falciparum in erythrocytes, SYBR Green DNA, 72 h; series mostly up to 28.7 µM
Outline: as §3

[20] = at 44.8 µM (top of the series) unless noted
Also: nearly all actives have a fitted effect of over 60% in size.

CCN(CC)CCCC(C)Nc1ccnc2cc(Cl)ccc12 (configuration not stated)
inactive: outcome ([1]; at 9.27 µM (top of the series)) | outcome ([1]; at 17.4 µM (top of the series)) | outcome ([1]; at 44.8 µM (top of the series))

O=C(O)COCCN1CCN(C(c2ccccc2)c2ccc(Cl)cc2)CC1 (configuration not stated)
inactive: max response [2] -0.386% | max response [3] 0.378% and -0.675% | max response [4] -5.21% and -2.14% | max response [5] 6.76% and 8.88% | max response [6] -0.466% | outcome [6] | Potency [7] | Potency [8] | Potency [9]

CCC(C)n1ncn(-c2ccc(N3CCN(c4ccc(OC[C@H]5CO[C@](Cn6cncn6)(c6ccc(Cl)cc6Cl)O5)cc4)CC3)cc2)c1=O (some centres not stated)
active: Potency [3] 2.82 µM
inactive: max response [2] -2.71% | max response [4] 1.24% | outcome [4] | max response [5] -3.28% and -9.44% and -24.5% | max response [6] -7.51% | outcome [1, 20] | Potency [7] | Potency [10] | Potency [8] | Potency [9]

CCN(c1ccccc1)c1cc(NC)[n+](C)c(C)n1
inactive: max response [2] -1.6% | max response [3] 1.35% | outcome [4] | max response [5] 7.88% | max response [6] -7.55% | outcome [1, 20] | Potency [7] | Potency [10] | Potency [8] | Potency [9]

NCCc1ccc(O)c(O)c1
18.7 µM (active) and inactive: Potency [9]
inactive and 23.7 µM (active): Potency [8]
inactive and 5.31 µM (active): Potency [7]
inactive: Potency [11] | Potency [12] | Potency [13] | Potency [14] | Potency [15] | Potency [16] | Potency [17] | Potency [18] | max response [2] 1.67% and -14% | max response [3] -42.9% | max response [4] 2.7% | outcome [4] | max response [5] -3.12% and 0.713% | max response [6] 2.44% and -9.95% | outcome [1, 20] | Potency [10]

CC[C@H](Nc1ncnc2nc[nH]c12)c1nc2cccc(F)c2c(=O)n1-c1ccccc1
inactive: max response [2] -4.35% | outcome [5] | max response [6] -27.5% | Potency [7] | Potency [10] | Potency [8]
active: Potency [3] 23.5 µM | Potency [4] 13.2 µM

CN(C)C(=O)c1ccc(S(=O)(=O)c2ccc(NC(=O)[C@@](C)(O)C(F)(F)F)c(Cl)c2)cc1
inactive: max response [4] -8.31% | outcome [4] | max response [5] -27.1% and -22.5% | outcome [6] | outcome [1, 20] | Potency [7] | Potency [10] | Potency [8]
active: Potency [2] 5.26 µM and 5.8 µM | Potency [3] 3.72 µM

Cc1cc(SCc2sc(-c3ccc(C(F)(F)F)cc3)nc2C)ccc1OCC(=O)O
inactive: max response [2] -3.25% | max response [3] 3.06% and 3.28% | max response [4] -0.39% and 1.93% | max response [5] 0.144% | outcome [5] | outcome [6] | Potency [7] | Potency [10] | Potency [8] | Potency [9]

CCC(=O)N[C@H]1CC[C@H](C(=O)N(C)c2ccc(-c3nc4ccccc4o3)cc2)C1
active: Potency [3] 20.9 µM
inactive: max response [2] -6.63% | outcome [4] | max response [5] -16.3% | max response [6] -2.14% | outcome [1, 20] | Potency [7] | Potency [8]

CS(=O)(=O)Oc1ccc2c(NC(N)=O)c(C(=O)c3ccc(Cl)cc3Cl)oc2c1
active: Potency [8] 8.33 µM | Potency [9] 2.96 µM
inactive: outcome [2] | max response [3] 3.62% | outcome [4] | max response [5] 0.867% | max response [6] -0.156% | outcome [1, 20] | Potency [7] | Potency [10]

CC[C@@H](C)[C@H](NC(=O)[C@H](CC1CCCCC1)NC(=O)c1ccno1)C(=O)N1CCC2(CCc3ccccc32)CC1
inactive: max response [2] -8.58% and -11.9% | max response [3] -11.2% | outcome [4] | max response [5] -5.09% and 8.53% | max response [6] -7.84% and -2.63% | outcome [1, 20] | Potency [7] | Potency [10] | Potency [8] | Potency [9]

CCOc1ccc(Cc2cc([C@@H]3O[C@H](CO)[C@@H](O)[C@H](O)[C@@H]3O)ccc2Cl)cc1
inactive: max response [2] -1.42% | max response [3] 1.73% | outcome [4] | max response [5] 6.49% | max response [6] 1.42% | outcome [1, 20] | Potency [7] | Potency [10] | Potency [9]

COc1cccc2cc(-c3nc(C4CCC(C(=O)O)CC4)n4ncnc(N)c34)[nH]c12 (configuration not stated)
inactive: max response [4] -14.5% | max response [6] -35.2% | Potency [7] | Potency [10] | Potency [8] | Potency [9]
active: Potency [2] 166 nM | Potency [3] 5.9 µM and 3.66 µM | Potency [5] 2.35 µM | Potency [6] 7.31 µM

Cc1cc(C=c2sc3nc4ccccc4n3c2=O)c(C)n1-c1ccccc1
inactive: max response [2] -1.5% | max response [3] -0.0904% | outcome [4] | max response [5] 1.4% | max response [6] -1.17% | outcome [1, 20] | Potency [7] | Potency [8] | Potency [9]

O=C1CCc2cc(OCCCCc3nnnn3C3CCCCC3)ccc2N1
inactive: Potency [16] | Potency [19] | max response [2] -14.2% and -108% | max response [3] -7.13% | outcome [4] | max response [5] -0.483% and -0.724% | outcome [6] | outcome [1, 20] | Potency [7] | Potency [8] | Potency [9]

Reference: PubChem BioAssay (NCATS)
